Measured values: PubChem BioAssay AID1117283 (Broad Institute, 2014)
Entries with a potency or affinity are not part of this list. Activity calls are given as the source filed them.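 How the source made its calls: active means fluorescent signal decreased by at least 40%; inconclusive means no clear call, values can overlap the other calls; inactive means the rest, including activity opposite to the expected direction.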

assay: inhibition of fibronectin matrix deposition – AH1F cells, Alexa488-fibronectin fluorescence, cherry-pick, set 2, dose response (AID 1117283); details: AH1F fibroblasts, overnight; series mostly up to 35 µM;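 further: AH1F fibroblasts given Alexa488-labelled fibronectin at 24 nM final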

Structure (SMILES)	outcome
C[C@H](CO)N1C[C@H](C)[C@H](CN(C)C(=O)c2cccc(F)c2)Oc2ncc(-c3ccccc3)cc2C1=O	inactive
COc1ccc(S(=O)(=O)N2CCCCC2c2cc(C(=O)Nc3ccc4c(c3)OCO4)no2)cc1 (configuration not stated)	inactive
C[C@H](O)C#Cc1ccc2c(c1)O[C@H](CN(C)C)[C@H](C)CN([C@@H](C)CO)S2(=O)=O	inactive
N#Cc1ccc(-c2ccc3c(c2)[C@@H]2[C@@H](CCN2S(=O)(=O)c2cccc(F)c2)[C@@H](CO)N3)cc1	inactive
Cc1ccc(S(=O)(=O)N2CC3(C)CN(S(=O)(=O)c4ccc(C)cc4)CC(C)(C2)C3=O)cc1	inactive
COCC(=O)Nc1ccc2c(c1)C(=O)N(C)[C@H]1CC[C@@H](CC(=O)NCc3ccccc3Cl)O[C@H]1CO2	inactive
CCOc1cccc(C(=O)Nc2ccc(N(CC)CC)cc2)c1	inactive
O=c1c2cc(N3CCOCC3)ccc2[nH]c(=S)n1Cc1ccc(Cl)cc1	inactive
C[C@@H]1CN([C@H](C)CO)C(=O)c2cc(NC(=O)CCCN(C)C)ccc2O[C@H]1CN(C)Cc1ccc(-c2ccccc2)cc1	inactive
Cc1cc(C)n2ncc(C(=O)NCc3ccc(Cl)cc3)c2n1	inactive
COc1ccc(CN(C2CCCC2)S(=O)(=O)c2ccc(-n3cnnn3)cc2)cc1OC	inactive
COC(=O)C[C@H]1CC[C@@H]2[C@@H](COc3ccc(NC(=O)Cc4cccs4)cc3C(=O)N2C)O1	inactive
O=S(=O)(c1cccc(F)c1)N1CC[C@@H]2[C@@H](CO)Nc3ccc(-c4cccc(F)c4)cc3[C@@H]21	inactive
CC(C)(C)c1cc(Cl)c(O)c(NC(=S)NC(=O)c2cccnc2)c1	inactive
N#C[C@@H]1[C@@H](c2ccccc2C2=CCCCC2)[C@@H](CO)N1S(=O)(=O)c1ccccc1	inactive
CCCCOc1ccc(C(C)NC(=O)C2CCCN(S(=O)(=O)CCC)C2)cc1 (configuration not stated)	inactive
C[C@@H]1CN([C@H](C)CO)C(=O)c2cc(-c3ccccc3)cnc2O[C@@H]1CN(C)Cc1ccccc1	inactive
C[C@H](CO)N1C[C@H](C)[C@H](CN(C)Cc2ccc(-c3ccccc3)cc2)Oc2ccc(NC(=O)C3CCCCC3)cc2C1=O	inactive
Cc1ccccc1S(=O)(=O)N1CC[C@H]2[C@H](CO)Nc3ccc(-c4ccc(C#N)cc4)cc3[C@H]21	inactive

Structure (SMILES)	outcome
N#Cc1ccc(-c2ccc3c(c2)[C@H]2[C@H](CCN2S(=O)(=O)c2cccc(F)c2)[C@@H](CO)N3)cc1	inactive
CCS(=O)(=O)c1ncc(Cl)c(C(=O)Nc2ccc(S(=O)(=O)N3CCC(C)CC3)cc2)n1	inactive
CCC(C)(C)NC(=O)C(OC(=O)c1ccco1)c1ccccc1OC (configuration not stated)	inactive
Cc1cccc(NC(=O)Nc2ccc(S(=O)(=O)Nc3onc(C)c3C)cc2)c1	inactive
CO[C@@H]1CN(C)C(=O)c2cc(NC(=O)Nc3ccc(Cl)c(Cl)c3)ccc2OC[C@@H](C)NC[C@@H]1C	inactive
N#C[C@H]1[C@@H](c2ccccc2C2=CCCCC2)[C@@H](CO)N1S(=O)(=O)c1ccccc1	inactive
C[C@@H]1CN([C@@H](C)CO)C(=O)c2cc(-c3ccccc3)cnc2O[C@H]1CN(C)C(=O)c1cccc(F)c1	inactive
N#Cc1ccc(-c2ccc3c(c2)[C@@H]2[C@@H](CCN2S(=O)(=O)c2cccc(F)c2)[C@H](CO)N3)cc1	inactive
C=CCC[C@H](Cc1ccc(F)cc1)C(=O)OC[C@H](Cc1c[nH]c2ccccc12)NC(=O)[C@@H](CC=C)CC(=O)N[C@@H](CO)Cc1ccccc1	inactive
CN1c2ccc(-c3ccccc3)cc2[C@H]2[C@H](CCN2C(=O)CN2CCOCC2)[C@@H]1CO	inactive
C[C@H](CO)N1C[C@H](C)[C@@H](CN(C)C(=O)c2cccc(F)c2)Oc2ncc(-c3ccccc3)cc2C1=O	inactive
C[C@H](O)C#Cc1ccc2c(c1)O[C@@H](CN(C)C)[C@H](C)CN([C@H](C)CO)S2(=O)=O	inactive
CO[C@H]1CN(C)C(=O)c2ccc(NC(=O)c3ccc(-c4ccccc4)cc3)cc2OC[C@H](C)NC[C@H]1C	inactive
CN(C)C(=O)c1ccc(-c2ccc3c(c2)[C@H]2[C@H](CCN2C(=O)c2ccc(F)cc2)[C@H](CO)N3C)cc1	inactive
C[C@@H]1CN([C@@H](C)CO)C(=O)c2cc(-c3ccccc3)cnc2O[C@H]1CN(C)Cc1ccccc1	inactive
C[C@H](O)C#Cc1ccc2c(c1)O[C@H](CN(C)C)[C@H](C)CN([C@H](C)CO)S2(=O)=O	inactive
CO[C@H]1CN(C)C(=O)c2cc(NC(C)=O)ccc2OC[C@@H](C)N(C(=O)CN2CCOCC2)C[C@H]1C	inactive
CN1c2ccc(-c3ccccc3)cc2[C@@H]2[C@@H](CCN2C(=O)CN2CCOCC2)[C@@H]1CO	inactive
